Data from PubChem BioAssay AID1671190 (National Center for Advancing Translational Sciences (NCATS), 2021).
“And” between values parts separate entries of the source, which are not always exact repeats. Identical values can stand only once. Hit rate of the full screen: of about 580,000 compounds, about 6,100 (1.1%) were called active. Another 15% or so got no clear call; they are omitted. Calls follow the shape of the dose curve; as a rule, active = well fitted inhibition curve with a large enough effect; inconclusive = small, poorly fitted or top-dose-only effect, or another doubt; inactive = no such curve, though single readings can be large or run the other way. The list comes from a sample in which actives are over-represented; it also holds similar structures and randomly drawn compounds.

What follows are compounds tested against Polyunsaturated fatty acid lipoxygenase ALOX12 (Homo sapiens) (UniProt P18054) (assay: Primary qHTS assay for inhibitors of human arachidonate 12S-lipoxygenase (ALOX12): Round 2). Details: purified 12hLO, xylenol orange hydroperoxide absorbance; series mostly up to 108 µM.
Sequence of Polyunsaturated fatty acid lipoxygenase ALOX12 (Homo sapiens) (P18054 whole entry, looked up): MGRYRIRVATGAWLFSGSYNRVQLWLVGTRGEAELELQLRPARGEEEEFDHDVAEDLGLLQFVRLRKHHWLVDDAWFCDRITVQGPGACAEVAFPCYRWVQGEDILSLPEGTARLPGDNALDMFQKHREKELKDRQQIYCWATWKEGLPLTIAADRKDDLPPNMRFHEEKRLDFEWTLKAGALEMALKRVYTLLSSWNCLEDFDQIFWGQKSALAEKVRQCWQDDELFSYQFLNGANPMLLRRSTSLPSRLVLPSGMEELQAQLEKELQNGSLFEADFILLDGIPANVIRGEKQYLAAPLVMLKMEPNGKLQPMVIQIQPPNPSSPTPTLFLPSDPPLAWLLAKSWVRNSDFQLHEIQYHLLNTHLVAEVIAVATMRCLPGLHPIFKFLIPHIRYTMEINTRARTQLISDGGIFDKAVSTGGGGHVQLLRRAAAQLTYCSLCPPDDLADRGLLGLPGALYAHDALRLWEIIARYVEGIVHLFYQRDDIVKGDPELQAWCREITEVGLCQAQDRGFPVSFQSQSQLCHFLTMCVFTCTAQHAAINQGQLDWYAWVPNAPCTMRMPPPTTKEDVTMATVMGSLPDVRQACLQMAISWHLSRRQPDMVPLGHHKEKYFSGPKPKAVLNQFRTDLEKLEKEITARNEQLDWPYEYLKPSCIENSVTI
How it was run: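 Hydroperoxide product was detected by ferrous iron/xylenol orange as the 573 to 405 nm absorbance ratio. Arachidonic acid at 40 uM (final) was turned over for 30 min at room temperature by 150 nM human 12hLO, pH 7.0 Hepes buffer, after 15 min compound preincubation.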
Potency is read from the fitted curve at half-maximal effect.

Potency, active:
Cc1ccc(N=C2NC(=O)/C(=C/C=C/c3ccco3)S2)cc1C 10 µM
O=C(NC(=S)Nc1cccc2c(O)cccc12)c1cccc(Br)c1 17.8 µM
Cc1cccc(C)c1NC(=O)C(c1ccc(C(F)(F)F)cc1)n1c(=O)c(-c2ccco2)nc2ccccc21 (stereo not given) 14.1 µM
CCOc1ccc(C(=O)NC(=S)Nc2ccc(N3CCOCC3)c(Cl)c2)cc1[N+](=O)[O-] 14.1 µM
Fc1ccc(N/N=C/c2ccc(-c3ccccc3)cc2)c(F)c1 2.24 µM
CC(C)CNC(=S)NC(=O)c1ccc(Cl)cc1 8.91 µM
OC(CNCCc1ccc(Cl)cc1Cl)COc1ccccc1 (stereo not given) 12.6 µM
Cc1cccc(NC(=S)NCCc2ccc(F)cc2)c1C 39.8 µM
CCCCNC(=S)N/N=C1\CCCCc2ccccc21 31.6 µM
CCc1ccc(-c2cc(C(=O)NCc3ccco3)c3ccccc3n2)s1 17.8 µM and 35.5 µM
COc1ccc(S(=O)(=O)Nc2ccc(O)c(Sc3nc4ccccc4s3)c2)cc1 44.7 µM and 22.4 µM
COCCN1C(=O)C(=O)/C(=C(/O)c2ccc(S(=O)(=O)N3CCCCC3)cc2)C1c1ccc(OC)c(OC)c1 (stereo not given) 14.1 µM
COc1ccc(-c2cn(-c3ccc(OC)cc3)c(=S)[nH]2)cc1 25.1 µM
CCC(=C/c1sc2ccc3ccccc3c2[n+]1C)/C=C1\Sc2ccc3ccccc3c2N1C 39.8 µM
COC(=O)c1ccc2nc(-c3ccc(Cl)cc3)c(Cc3cccc(F)c3)n2c1 44.7 µM
c1ccc(C(=NNc2nc3ccccc3s2)c2ccccn2)cc1 44.7 µM
N#CC1=C(N)Oc2[nH]c(=S)[nH]c(=O)c2C12C(=O)Nc1ccccc12 (stereo not given) 14.1 µM
Cc1ccc(-c2csc(-c3cc4c([nH]c3=O)CC(c3ccco3)CC4=O)n2)cc1 (stereo not given) 2.24 µM
O=C(c1cccc(F)c1)N1CCN(c2ccc([N+](=O)[O-])c3cccnc23)CC1 39.8 µM
CC(C)=CCc1ccc(O)c(=O)cc1C(C)C 25.1 µM
CC(=O)N(c1ccc2oc(=O)sc2c1)S(=O)(=O)c1ccc(C)cc1 8.91 µM

Potency, inactive:
CCN(CC1COc2ccccc2O1)S(=O)(=O)N1CCOCC1 (stereo not given)
Cc1oc(-c2ccccc2)nc1CC(=O)N(C)CC(=O)Nc1cccc2ccccc12
CC(=O)Nc1ccc(Cl)c(-c2nc3cc(C)ccc3o2)c1
CCCCc1ccc(Nc2nnc(SCC(=O)NC(C)C)s2)cc1
COc1ccc(-c2cc(N3CCN(C(=O)Cc4cccc(OC)c4)CC3)n[nH]2)cc1
Cc1ccc(-c2csc(Nc3ccccc3)n2)c(C)c1
Cc1nc2ccccc2c(C)c1CC(=O)N1CCC(C)CC1
Cc1nn(CC(O)COc2ccccc2)c(=O)c2ccccc12 (stereo not given)
COc1cc(C=CC(=O)O)ccc1O
COc1ccc2c(C)c(-c3cccc4ccccc34)c(=O)oc2c1
CCc1cccc2c(C(=O)CSc3nnnn3C3CC3)c[nH]c12
Cc1oc(-c2ccccc2)nc1C(=O)NCCCN1CCCC1=O
O=[N+]([O-])c1ccc(Oc2ccc3ccncc3c2)cc1C(F)(F)F
C=CCn1c(N2CCC(C(N)=O)CC2)nc2c1c(=O)[nH]c(=O)n2C
CC1(C)CC(=O)C2=C(C1)OC1=C(C(=O)CC(C)(C)C1)C2c1ccc(-c2ccc3c(c2)COC3=O)o1
O=C(Cc1ccccc1)Nc1sc2c(c1C(=O)Nc1ccc(Br)cc1)CCC2
O=c1onc(-c2cccs2)n1Cc1ccccc1
Cc1cccc(NC(NC(=O)C(C)C)(C(F)(F)F)C(F)(F)F)c1
Cc1nn(C)c2c1c(C(F)(F)F)cc(=O)n2C(C)C(=O)NCc1ccc(Cl)cc1 (stereo not given)
CN1CCC(CNC(=O)CCc2c[nH]c3ccccc23)CC1
Cc1ccc(Nc2nnc(SCC(=O)c3ccc(Cl)s3)s2)cc1C
CCCNC(=O)c1cn(-c2ccccc2)nc1-c1cccnc1
O=C(NCCCNC(=O)c1nc2ccccc2c(=O)[nH]1)c1cccnc1
CCOc1c(Br)cc(/C=C/C(=O)c2ccc(OC)c(OC)c2)cc1OC
CC(C)(C)c1ccc(C(=O)NNC(=O)C2CC2)cc1
CCCn1c(C)c(C)c(-c2nc3ccccc3[nH]2)c1NC(=O)CC(C)C
CC(=O)Nc1ccc(S(=O)(=O)N2CCN(c3ccccc3)CC2)cc1
CC1CCN(S(=O)(=O)c2ccc3c(ccc(=O)n3CC(=O)NCc3ccccn3)c2)CC1
C=CCOc1cccc(C2C(C(=O)c3ccc(C)o3)=C(O)C(=O)N2CCN2CCOCC2)c1 (stereo not given)
COCc1ccc(CNC(=O)c2ccc(C#N)cc2)cc1
O=C(NC1CCCc2c1[nH]c1ccc(F)cc21)c1n[nH]c2c1CCCC2 (stereo not given)
O=C(Oc1ccccc1Cl)c1ccc(N2CCOCC2)c([N+](=O)[O-])c1
O=C1CSc2ccc(C(=O)Nc3cccc(COC(=O)c4ccc5c(c4)NC(=O)CS5)c3)cc2N1
CCCCOc1cc(O)c2c(=O)cc(-c3ccccc3)oc2c1
N#CC1(NC(=O)COC(=O)Cc2n[nH]c(=O)c3ccccc23)CCCCC1
Cc1[nH]c2ccccc2c1C=O
CCC(CC)C(=O)Nc1cccc(C(=O)N2CCCC2)c1
C/C(=N\NC(N)=S)c1cccnc1
COC(=O)CC(NC(=O)c1nn(C)c(=O)c2ccccc12)c1ccc(F)cc1 (stereo not given)
N#CCCn1cc(C(=O)CN2C(=O)NC3(CCOc4ccccc43)C2=O)c2ccccc21 (stereo not given)
COc1ccccc1C(CNC(=O)CCc1nc(-c2ccsc2)no1)N1CCCC1 (stereo not given)
CCOc1ccc(C(=O)N2CCC(c3n[nH]c(=O)n3-c3ccccc3)CC2)cc1OCC
CCC(=O)N1c2ccccc2NC2=C(C(=O)CC(C)(C)C2)C1c1cc(OC)ccc1OC (stereo not given)
COc1ccc(NC2CC(=O)N(C)C2=O)cc1 (stereo not given)
Cc1ccc(S(=O)(=O)N2CCOCC2)cc1NC(=O)c1ccncc1
CCCCn1c2ccccc2c2nnc(SCc3ccc(F)cc3)nc21
COc1ccc(Cl)cc1NC(=O)CCc1ncc(-c2ccc(C)cc2)o1
CC(C)C(=O)NC(NC(=S)Nc1ccccc1)C(Cl)(Cl)Cl (stereo not given)
O=C(CN1CCN(S(=O)(=O)c2cccc(Cl)c2)CC1)N1CCCCC1
COc1ccc(-c2nn(-c3ccccc3)cc2C(=O)NCC(C(C)C)N2CCOCC2)cc1 (stereo not given)
CCc1ccc(N/C(N)=N/c2nc(C)cc(C)n2)cc1
Cc1ccc(-c2cc(N3CCCN(C(=O)COc4ccccc4)CC3)n[nH]2)cc1C
Nc1nc(COC(=O)c2ccc(OC(F)F)cc2)nc2ccccc12
COCC(=O)N1CCC(c2nc(C3CCOCC3)n[nH]2)CC1
CCOc1ccccc1NC(=O)N1CCN(Cc2nc(-c3ccc(C(=O)NC)cc3)oc2C)CC1
CCCn1nc(C(=O)Nc2sc3c(c2C(N)=O)CCC3)c2ccccc2c1=O
Cc1c(S(=O)(=O)N2CCCC2c2cccc(F)c2)cnn1C(F)F (stereo not given)
COc1ccc(CCn2c(NC3CCCCC3)nc3c2c(=O)[nH]c(=O)n3C)cc1
COC(=O)c1ccc(CNC(=O)Cn2cc(C)c(=O)[nH]c2=O)cc1
C=CCNc1nc(C)nc(OC)n1
O=C(NCCc1ccco1)C1c2ccccc2C(=O)N(Cc2ccccc2)C12CCCC2 (stereo not given)
Cc1nnc(C(=O)Nc2ccc(C(=O)NCc3ccc4c(c3)OCO4)cc2)s1
Cc1ccsc1C1C(C#N)=C(N)OC2=C1C(=O)CC(C)C2 (stereo not given)
CCc1ccc(C(=O)Nc2ccccc2C#N)s1
N#Cc1ncn(CCC(=O)Nc2ccc(F)c(F)c2)n1
O=C(Nc1ccc(S(=O)(=O)Nc2ncccn2)cc1)C12CC3CC(CC(C3)C1)C2
COc1ccc(Nc2nc3ccccc3nc2NS(=O)(=O)c2ccc(OC)cc2)cc1
Nc1nonc1C(=O)N1CCN(C(=O)Nc2ccccc2)CC1
CCCCCCc1ccc(/C(C)=C\C(=O)O)cc1
Cc1ccc(-c2nnc3c4ccccc4c(C)nn23)cc1NC(=O)c1cccc(Br)c1
Cc1c(Cc2ccccc2)c(=O)oc2c(C)c(OC(C)C(=O)O)ccc12 (stereo not given)
CSc1nnnn1-c1ccc(C(=O)Nc2ccccc2F)cc1
O=C(CSc1nc(-c2ccc(F)cc2)cs1)NC1CCCCC1
O=C(CNCc1cccs1)Nc1cc(S(=O)(=O)N2CCCC2)ccc1Cl
CCc1ccc(Nc2ncc3c(n2)CC(c2ccco2)CC3=O)cc1 (stereo not given)
COc1ccc(-n2nnc(C(=O)NCc3ccccc3)c2N)cc1OC
CSc1ccc(C(=O)N2CCC(n3nccc3NC(=O)CC(C)C)CC2)cc1
O=C(Nc1ccccc1Br)c1nc2ccccc2nc1N1CCOCC1
COc1ccc2cc(C(=O)N3CCN(S(=O)(=O)c4ccccc4C(F)(F)F)CC3)c(C)nc2c1
COCCn1c(=O)c2c(nc(-n3nc(C)cc3C)n2Cc2ccccc2)n(C)c1=O
CCCN1C2=C(C(=O)CCC2)C(c2ccc(O)c(Br)c2)C2=C1CCCC2=O
Fc1ccc(NCC23CC4CC(CC(C4)C2)C3)cc1
Cc1cc(C)c2oc(C(=O)Nc3ccc(S(=O)(=O)N4CCCCCC4)cc3)cc(=O)c2c1
COc1ccc(NC(=O)c2cn(-c3ccccc3)nc2SC)cc1
